# Results from PubChem BioAssay (EPA / NIEHS).
# The source made the active and inactive calls. The calls were made as follows: active = hit-call score of the fitted dose curve at least 0.9, where 1 is the maximum; inactive = score below 0.9.
# Assays:
# [1] = target: Bile acid receptor (Homo sapiens) (UniProt Q96RI1); test: ATG_IR1_CIS: Attagene CIS-FACTORIAL HepG2 Assay for human Nuclear Receptor Subfamily 1 Group H Member 4 (NR1H4), IR1 submotif (AID 2282946); conditions: IR1 reporter transcription, actives raise or lower the signal
# Method in brief: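 Transient MRTU transfection, HepG2; 24 h dosing; RNA → RT-PCR → 6-FAM primer extension → HpaI digest → capillary electrophoresis fluorescence. Gain/loss of signal fitted relative to DMSO.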
# [2] = ATG_ISRE_CIS: Attagene CIS-FACTORIAL HepG2 Assay for human Interferon Regulatory Factor 1 (IRF1) binding to an Interferon-Stimulated Response Element (ISRE) (AID 2282948); conditions: HepG2 ISRE cis-reporter (Attagene), mRNA transcription readout; actives raise or lower the signal
# Method in brief: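 Cell-based cis-reporter assay; HepG2; 24 h exposure; reporter mRNA by RT-PCR plus capillary electrophoresis fluorescence; activity in either direction scored relative to DMSO.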
# [3] = ATG_M_32_CIS: Attagene CIS-FACTORIAL HepG2 Assay for M32 Transcription Factor (Internal Marker) (AID 2282949); conditions: HepG2 Attagene cis-factorial M32 reporter, mRNA; actives raise or lower the signal;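 also: background control marker of the multiplexed CIS panel rather than a real target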
# Method in brief: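 Fluorescent capillary electrophoresis peaks of HpaI-digested, FAM-labelled RT-PCR reporter products give the signal. Source: transiently transfected human liver HepG2 cells, 24 h after chemical dosing; bidirectional fitting against DMSO.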
# [4] = ATG_M_06_CIS: Attagene CIS-FACTORIAL HepG2 Assay for M06 Transcription Factor (Internal Marker) (AID 2282950); conditions: HepG2 Attagene CIS-FACTORIAL M06 internal marker reporter; actives raise or lower the signal
# Method in brief: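 Fluorescence-labelled RT-PCR products from cis-promoter reporter units, cut with HpaI and resolved by capillary electrophoresis, give the signal. Cells are human HepG2, dosed for 24 h. Serves as background control, fitted relative to DMSO.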
# [5] = target: Hepatocyte nuclear factor 6 (Homo sapiens) (UniProt Q9UBC0); test: ATG_HNF6_CIS: Attagene CIS-FACTORIAL HepG2 Assay for human Hepatocyte Nuclear Factor 6 (HNF6) (AID 2282952); conditions: HepG2 Attagene cis-factorial HNF6 reporter transcription; actives raise or lower the signal
# Method in brief: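 Cells are HepG2 carrying transiently transfected cis-promoter reporter units. Treatment lasts 24 h, after which reporter transcripts are reverse-transcribed, amplified, FAM-labelled and sized by capillary electrophoresis. DMSO serves as baseline.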
# [6] = target: Heat shock factor protein 1 (Homo sapiens) (UniProt Q00613); test: ATG_HSE_CIS: Attagene CIS-FACTORIAL HepG2 Assay for human Heat Shock Transcription Factor 1 (HSE) (AID 2282953); conditions: HepG2 HSE cis-reporter, Attagene RNA transcription; actives raise or lower the signal
# Method in brief: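 After a 24 h incubation with test chemical, transfected HepG2 cells were harvested for RNA; reporter transcripts were measured by RT-PCR and capillary electrophoresis. Values reflect gain or loss of signal relative to DMSO.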
# [7] = ATG_MRE_CIS: Attagene CIS-FACTORIAL HepG2 Assay for human Metal Responsive Element (MRE) (AID 2282954); conditions: HepG2 MRE cis-reporter transcription, Attagene multiplex; actives raise or lower the signal
# Method in brief: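 Step one: transfect HepG2 with cis-regulated reporter units. Step two: dose 24 h. Step three: isolate RNA, RT-PCR, 6-FAM label, HpaI digest, capillary electrophoresis. Fit bidirectionally to DMSO.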
# [8] = target: Hypoxia-inducible factor 1-alpha (Homo sapiens) (UniProt Q16665); test: ATG_HIF1a_CIS: Attagene CIS-FACTORIAL HepG2 Assay for human Hypoxia Inducible Factor 1 (HIF1A) (AID 2282951); conditions: HepG2 Attagene cis-factorial HIF1a reporter transcription; actives raise or lower the signal
# Method in brief: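 Transient MRTU transfection of human HepG2 liver cells, 24 h compound treatment, then total RNA isolation, oligo(dT) reverse transcription, PCR amplification, fluorescent labelling and capillary electrophoresis of reporter fragments. Gain or loss relative to DMSO.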
# [9] = ATG_PBREM_CIS: Attagene CIS-FACTORIAL HepG2 Assay for human Phenobarbital-responsive Enhancer Module (PBREM) (AID 2282955); conditions: HepG2 PBREM cis-reporter, Attagene multiplexed transcription; actives raise or lower the signal
# Method in brief: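 Endogenous transcription factors in human liver HepG2 cells drive a PBREM cis-element reporter, whose transcript level after 24 h treatment is quantified by RT-PCR with capillary electrophoresis; activity fitted in both directions against DMSO.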
# [10] = ATG_GRE_CIS: Attagene CIS-FACTORIAL HepG2 Assay for human Glucocorticoid Response Elements (GRE) (AID 2282947); conditions: HepG2 GRE cis-reporter, Attagene multiplex mRNA; actives raise or lower the signal
# Method in brief: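 Following 24 h chemical exposure of transiently transfected HepG2 cells, total RNA was reverse-transcribed and reporter cDNA amplified, fluorescently labelled and sized by capillary electrophoresis. Signal gain or loss was fitted relative to DMSO vehicle.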
# Heat shock factor protein 1 (Homo sapiens), sequence (Q00613 whole entry, looked up): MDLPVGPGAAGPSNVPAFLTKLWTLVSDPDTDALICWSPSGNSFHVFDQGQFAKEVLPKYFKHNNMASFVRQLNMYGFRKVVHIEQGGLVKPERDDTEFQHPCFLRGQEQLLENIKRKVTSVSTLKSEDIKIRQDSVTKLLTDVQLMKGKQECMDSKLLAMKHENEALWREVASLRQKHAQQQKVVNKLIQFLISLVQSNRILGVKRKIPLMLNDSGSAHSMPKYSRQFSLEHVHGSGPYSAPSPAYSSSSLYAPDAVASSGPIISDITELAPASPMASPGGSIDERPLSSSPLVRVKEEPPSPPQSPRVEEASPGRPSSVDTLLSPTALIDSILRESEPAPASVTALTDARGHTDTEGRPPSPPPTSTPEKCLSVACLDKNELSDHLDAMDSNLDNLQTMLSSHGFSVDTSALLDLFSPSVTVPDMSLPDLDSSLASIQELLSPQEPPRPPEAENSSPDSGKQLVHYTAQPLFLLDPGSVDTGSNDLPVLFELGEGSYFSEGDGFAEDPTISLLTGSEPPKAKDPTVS
# Hepatocyte nuclear factor 6 (Homo sapiens), sequence (Q9UBC0 whole entry, looked up): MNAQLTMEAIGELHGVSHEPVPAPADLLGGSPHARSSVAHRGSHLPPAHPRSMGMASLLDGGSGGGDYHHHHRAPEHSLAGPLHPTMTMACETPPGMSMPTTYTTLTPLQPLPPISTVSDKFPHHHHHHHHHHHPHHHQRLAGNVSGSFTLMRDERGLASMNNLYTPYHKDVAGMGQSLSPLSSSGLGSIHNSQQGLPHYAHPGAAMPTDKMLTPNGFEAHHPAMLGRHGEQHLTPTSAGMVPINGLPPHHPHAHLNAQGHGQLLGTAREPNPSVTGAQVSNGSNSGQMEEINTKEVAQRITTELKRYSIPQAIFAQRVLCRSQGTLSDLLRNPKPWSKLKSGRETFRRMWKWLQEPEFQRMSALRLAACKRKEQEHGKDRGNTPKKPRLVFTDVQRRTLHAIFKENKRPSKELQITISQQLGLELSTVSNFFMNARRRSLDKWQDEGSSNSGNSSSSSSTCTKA
# Hypoxia-inducible factor 1-alpha (Homo sapiens), sequence (Q16665 whole entry, looked up, the tested form may be a part): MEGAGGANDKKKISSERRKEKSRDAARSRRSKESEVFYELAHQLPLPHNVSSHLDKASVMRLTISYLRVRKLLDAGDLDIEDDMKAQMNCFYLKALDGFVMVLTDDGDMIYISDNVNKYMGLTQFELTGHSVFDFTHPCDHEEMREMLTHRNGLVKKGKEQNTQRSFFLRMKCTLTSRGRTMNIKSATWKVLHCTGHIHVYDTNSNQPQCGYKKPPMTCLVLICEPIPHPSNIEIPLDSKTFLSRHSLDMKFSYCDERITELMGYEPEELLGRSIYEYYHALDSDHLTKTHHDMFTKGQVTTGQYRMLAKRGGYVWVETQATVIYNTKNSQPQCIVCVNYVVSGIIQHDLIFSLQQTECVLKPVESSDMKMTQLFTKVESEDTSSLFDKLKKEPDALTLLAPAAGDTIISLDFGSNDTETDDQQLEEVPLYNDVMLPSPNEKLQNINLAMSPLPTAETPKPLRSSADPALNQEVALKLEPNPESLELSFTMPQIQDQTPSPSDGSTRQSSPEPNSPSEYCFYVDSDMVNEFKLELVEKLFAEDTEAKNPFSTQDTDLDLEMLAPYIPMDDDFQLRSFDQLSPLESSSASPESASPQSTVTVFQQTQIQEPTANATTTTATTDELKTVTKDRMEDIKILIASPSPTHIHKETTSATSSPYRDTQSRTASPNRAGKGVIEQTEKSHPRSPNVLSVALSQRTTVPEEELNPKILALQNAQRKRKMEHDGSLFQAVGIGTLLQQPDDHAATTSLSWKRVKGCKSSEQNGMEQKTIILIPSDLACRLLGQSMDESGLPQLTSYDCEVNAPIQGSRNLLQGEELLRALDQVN
# Bile acid receptor (Homo sapiens), sequence (Q96RI1 whole entry, looked up): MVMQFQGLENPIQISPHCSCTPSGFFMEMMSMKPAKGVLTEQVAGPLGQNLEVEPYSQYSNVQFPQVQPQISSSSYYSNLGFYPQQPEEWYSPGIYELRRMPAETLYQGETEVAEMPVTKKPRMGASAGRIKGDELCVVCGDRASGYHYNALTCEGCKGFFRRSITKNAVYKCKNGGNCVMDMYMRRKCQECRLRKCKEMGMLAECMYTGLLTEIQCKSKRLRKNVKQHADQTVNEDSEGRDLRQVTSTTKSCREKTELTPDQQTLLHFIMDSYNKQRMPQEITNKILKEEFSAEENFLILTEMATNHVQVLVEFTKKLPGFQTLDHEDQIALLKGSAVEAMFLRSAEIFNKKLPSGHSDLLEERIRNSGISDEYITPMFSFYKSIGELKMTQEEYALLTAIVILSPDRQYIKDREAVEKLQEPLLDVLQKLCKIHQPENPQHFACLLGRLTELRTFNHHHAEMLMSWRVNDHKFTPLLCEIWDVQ
SMILES,outcome [1],outcome [2],outcome [3],outcome [4],outcome [5],outcome [6],outcome [7],outcome [8],outcome [9],AC50 [2],AC50 [8],AC50 [6],outcome [10],AC50 [7]
CCOC(=O)CCc1ccccc1,inactive,inactive,inactive,inactive,inactive,inactive,inactive,,,,,,,
CCCCCCCCCC(=O)OC,inactive,inactive,inactive,inactive,inactive,inactive,inactive,inactive,inactive,,,,,
O=C(CS)OCCOC(=O)CS,inactive,,inactive,inactive,inactive,inactive,inactive,inactive,inactive,57.8 µM (active),,,,
O=C(O)CCCCCCCCC(=O)O,inactive,inactive,inactive,,inactive,inactive,inactive,inactive,inactive,,,,,
N#Cc1cscn1,inactive,inactive,inactive,inactive,inactive,inactive,inactive,,inactive,,,,,
Oc1ccc2cc(SSc3ccc4cc(O)ccc4c3)ccc2c1,inactive,,inactive,inactive,inactive,,,,inactive,100 µM (active),30.6 µM (active),78.1 µM (active),,
CCOc1ccc(NC(=O)CC(C)=O)cc1,,inactive,inactive,inactive,inactive,inactive,inactive,,inactive,,30.4 µM (active),,inactive,
CC(C)(N=C=O)c1cccc(C(C)(C)N=C=O)c1,,inactive,inactive,inactive,inactive,inactive,inactive,inactive,inactive,,,,inactive,
C=C(C)[C@@H]1CC=C(C)C(=O)C1,,inactive,inactive,inactive,inactive,inactive,inactive,inactive,,,,,inactive,
Cc1cc(S(=O)(=O)O)ccc1N=Nc1c(O)ccc2ccccc12,inactive,inactive,,inactive,inactive,inactive,inactive,inactive,,,,,,
CCCCCCCCCCCCCCCC(=O)OC/C=C(C)/C=C/C=C(C)/C=C/C1=C(C)CCCC1(C)C,,inactive,inactive,inactive,inactive,inactive,inactive,inactive,inactive,,,,inactive,
CC(Oc1cc(Cl)ccc1Cl)C(=O)O (configuration not stated),,inactive,inactive,inactive,inactive,inactive,inactive,inactive,inactive,,,,inactive,
CC(C)(C)CC(C)(C)c1ccc(OCCOCC[N+](C)(C)Cc2ccccc2)cc1,,inactive,inactive,inactive,inactive,inactive,,inactive,,,,,inactive,8.35 µM (active)
Cc1ccc(-c2ccccc2)cc1,,inactive,inactive,inactive,inactive,inactive,inactive,inactive,inactive,,,,inactive,
